# In all, about 2,100 compounds went through this assay and about 1,100 (52%) were called active. Roughly 27% stayed inconclusive and do not appear here. The set was probably picked from earlier hits. This is one part of the list. Values without a mark were called inactive. Calls come from the whole dose curve; as a rule, active = well fitted inhibition curve with a large enough effect; inconclusive = small, poorly fitted or top-dose-only effect; inactive = no such curve, though single readings can be large or run the other way.
# Molecular target: DNA dC->dU-editing enzyme APOBEC-3G (Homo sapiens) (UniProt Q9HC16)
# Experiment: qHTS for inhibitors of Vif-A3G interactions: Cherry picks counterscreen;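 note: hits raise yellow fluorescence by blocking Vif-driven A3G-eYFP degradation; nearly all actives have a fitted effect of over 70% in size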;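 for max response: max response given as percent of control signal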
# Details: HeLa A3G-eYFP + Vif (tagged APOBEC3G with the HIV-1 protein that degrades it), eYFP fluorescence, 24 h
# Procedure, shortened: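 HeLa cells stably expressing A3G-eYFP and Vif were treated for 24 h at 37 deg C with compounds at several concentrations; yellow fluorescence (Ex 488 nm, Em 500-530 nm) read by Acumen Explorer, MG132 as positive control.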
# Potency is the fitted concentration of half-maximal effect.
# Sequence of DNA dC->dU-editing enzyme APOBEC-3G (Homo sapiens) (Q9HC16 whole entry, looked up): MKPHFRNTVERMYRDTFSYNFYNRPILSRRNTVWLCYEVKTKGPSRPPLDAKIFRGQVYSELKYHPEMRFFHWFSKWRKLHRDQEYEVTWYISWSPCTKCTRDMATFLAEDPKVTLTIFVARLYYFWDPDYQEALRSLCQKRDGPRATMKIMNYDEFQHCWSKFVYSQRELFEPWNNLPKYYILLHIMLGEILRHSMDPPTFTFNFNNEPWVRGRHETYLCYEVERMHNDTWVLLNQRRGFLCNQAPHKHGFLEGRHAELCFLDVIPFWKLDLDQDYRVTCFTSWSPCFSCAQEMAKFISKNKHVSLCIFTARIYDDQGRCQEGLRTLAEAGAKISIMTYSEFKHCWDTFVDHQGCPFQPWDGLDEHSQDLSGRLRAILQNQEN
SMILES,Potency,max response [%]
COc1ccc(S(=O)(=O)Nc2cccc(-c3ccc4nncn4n3)c2)cc1F,4.44 µM (active),
CC(=Nc1ccccc1)C1=C(O)C(Cc2ccccc2)NC1=O (stereo unspecified),0.396 µM (active),
CCCSc1nnc(N2C(=O)C(O)=C(C(=O)c3ccco3)C2c2ccccc2F)s1 (stereo unspecified),,-7.3
CN(C)c1ccc(Nc2nc3ccccc3n3nnnc23)cc1,,-13.6
COc1cc(N2CCCC2)c(OC)cc1/C=C(/C#N)c1ccc(Br)cc1,1.64 µM (active),
C=C(C(=O)c1ccccc1)C(C)C(=C)C(=O)c1ccccc1,8.86 µM (active),
O=C(Oc1ccc(Cl)c2cccnc12)c1ccco1,,17.4
CN(/N=C/c1ccc(-c2ccc([N+](=O)[O-])cc2)o1)c1ccccc1,1.16 µM (active),
Cc1ccc(S(=O)(=O)C(C#N)c2nc3ccccc3nc2N2CCCC2)cc1 (stereo unspecified),16.4 µM (active),
CCCCn1c(N)c(N(Cc2ccccc2OC)C(=O)c2ccc([N+](=O)[O-])s2)c(=O)[nH]c1=O,,-2.93
Cc1cccc(CN2C(=O)N/C(=C/c3ccc(C)s3)C2=O)c1,6.27 µM (active),
COc1ccc(C(=O)Nc2sc3c(c2C#N)CCN(C(C)=O)C3)cc1,12.5 µM (active),
CCN(CC)S(=O)(=O)c1cc([N+](=O)[O-])ccc1N=Nc1c(O)[nH]c2ccccc12,23.1 µM (active),
CCOC(=O)c1c(CN(CC)CC)n(-c2ccccc2)c2ccc(O)cc12,,2.24
COC(=O)c1c(N2C(=O)[C@H]3[C@@H](C2=O)[C@]2(C(=O)Nc4c(C)cccc42)N2CCC[C@@H]32)sc(C)c1C,6.27 µM (active),
COc1cc(/C=C2/SC(=S)N(CCC(=O)Nc3ccccc3)C2=O)cc(OC)c1OC,20.6 µM (active),
O=C(c1[nH]c(C(F)(F)F)nc1-c1ccccc1)N1CCN(c2cccc(C(F)(F)F)n2)CC1,6.27 µM (active),
COCCNC(=O)C(=O)Nc1ccc2c(c1)N(S(=O)(=O)c1cccs1)CCC2,6.27 µM (active),
Cc1cccc(/C=C/C(=O)c2ccc([N+](=O)[O-])o2)c1,,-131
COC(=O)c1cc(Nc2nc3ccccc3nc2NS(=O)(=O)c2ccc(C)cc2)ccc1Cl,,-22.7
CN(C)c1ccc(/C=C(\C#N)C(=O)Nc2nc3c(s2)CCN(Cc2ccccc2)C3)cc1,0.396 µM (active),

SMILES,Potency,max response [%]
O=[N+]([O-])c1ccc(/C=C/C2=NN(c3ccccc3)C(c3ccco3)C2)o1 (stereo unspecified),2.31 µM (active),
O=C(NCc1cc(C(F)(F)F)ccc1Cl)c1cccc2c1C(=O)c1ccc(N3CCC(Cc4ccccc4)CC3)cc1S2(=O)=O,14 µM (active),
O=C(O)c1ccccc1N/N=C/c1c(Sc2nnnn2-c2ccccc2)nc2ccccn2c1=O,4.44 µM (active),
CN(C)c1ccc2nc3c(=O)[nH]c(=O)nc-3n(CC(O)C(O)C(O)CO)c2c1 (stereo unspecified),,0.486
O=c1[nH]c(-c2cccnc2)nc2sc(-c3ccccc3)cc12,0.627 µM (active),
Cc1ccc2nsnc2c1NC(=O)c1ccc(-c2cc(Cl)ccc2Cl)o1,14 µM (active),
Cc1ccnc(N/C=C(\C#N)c2nc(-c3cccc(Br)c3)cs2)c1,11.2 µM (active),
COc1cc(N2CCCC2)c(OC)cc1/C=C1/NC(=S)NC1=O,,60.5
CCOc1ccc(C(=O)COC(=O)Cc2n[nH]c(=O)c3ccccc23)cc1,15.8 µM (active),
C=CCSc1nnc(C)c(/C=C/Nc2ccc(Cl)cc2)n1,20.6 µM (active),
CCCNc1c(F)c(F)c2c(C)c3ccccc3nc2c1F,12.5 µM (active),
S=C(NC1CCCCC1)N(CCc1ccccc1)CCc1ccccc1,,-10.7
CC(C)(C)NCC(=Cc1ccccc1)C(=O)c1ccccc1,,-3.58
CC1(C(=O)NCc2ccccc2)Cc2c(-c3cccc(C(N)=O)c3)ccnc2O1 (stereo unspecified),6.27 µM (active),
c1ccc(Nc2nc(-c3ccccn3)cs2)cc1,,16.2
CCn1c(O)c(/C=N/NC(=O)c2ccncc2)c(=O)n(CC)c1=S,,-1.22
Cc1ccc(C(=O)NC2c3ccccc3-c3ccccc32)cc1,1.98 µM (active),
Cc1ccc2c(/C=C/c3c[nH]c4ccccc34)ccnc2c1C,5.8 µM (active),
O=[N+]([O-])c1ccc(N/N=C/C=C/c2ccco2)cc1,18.4 µM (active),
CC1=C/C(=C\C=C(C#N)C#N)N(C)c2ccccc21,2.06 µM (active),
COC(=O)c1cc(NC(=O)c2ccccc2)c(=O)oc1/C=C/Nc1ccc(Oc2ccccc2)cc1,,11.8

SMILES,Potency,max response [%]
O=C(Nc1ncc(Cc2ccc(SC(F)F)cc2)s1)c1ccccc1,1.98 µM (active),
CCN(CC)c1ccc(/C=C/C2=C3C=CC=CC3NC=C2)cc1 (stereo unspecified),20.6 µM (active),
CCOc1ccccc1N1CC(c2nc3ccccc3n2Cc2c(C)cc(C)cc2C)CC1=O (stereo unspecified),,-2.71
COc1ccc2nc(N3C(=O)/C(=C/c4ccccc4)NC3=S)sc2c1,11.6 µM (active),
Cc1cccc(-c2noc(-c3ccc(NCc4ccco4)c([N+](=O)[O-])c3)n2)c1,20.6 µM (active),
COc1cc(S(=O)(=O)Nc2ccccc2N2CCCCC2)ccc1NC(C)=O,2.23 µM (active),
CC(=O)n1cc(/C=N/NC(=O)c2sc(C)nc2C)c2ccccc21,17.7 µM (active),
COCc1cc(C)nc(SCC(=O)Nc2ccc3[nH]c(=O)[nH]c3c2)c1C#N,,-18.1
Cc1coc(NC(=O)CSc2nc(-c3ccncc3)cc(C(F)(F)F)c2C#N)n1,16.4 µM (active),
O=[N+]([O-])c1ccc(N/N=C/c2c[nH]c3ccccc23)cc1,16.4 µM (active),
O=[N+]([O-])c1ccc(N/N=C\c2cccn2-c2ccccc2)nc1,15.8 µM (active),
S=C(NCCSCc1ccc(Cl)cc1)Nc1ccccc1,,-13.3
CC(=O)Nc1ccc(CC(=O)NCCC(c2ccccc2)c2ccccc2)cc1,15.8 µM (active),
N#Cc1c(-c2ccccc2F)cc(C2CC2)nc1SCC(=O)c1cccs1,14 µM (active),
COc1ccc2c(n1)Sc1nc3ccccc3nc1N2,3.26 µM (active),
O=C(O)CSc1cc(NS(=O)(=O)c2cccc([N+](=O)[O-])c2)c2ccccc2c1O,,-17.9
Cc1c2ccccc2nc2c(F)c(NC(C)C)c(F)c(F)c12,8.2 µM (active),
C[C@H](O)[C@@H]1CN2CCc3c([nH]c4ccccc34)[C@@H]2C[C@@H]1N(C)C(=O)c1ccco1,12.5 µM (active),
COc1cc(NC(=O)c2ccco2)c(C(=O)OCC(=O)c2c[nH]c3ccccc23)cc1OC,,-2.18
